This is one part of a sample in which hits are shown more often than they occur.
MARV entry inh – qHTS for inhibitors of binding or entry into cells for Marburg Virus | Marburg virus pseudotyped entry inhibition, cell reporter | Potency, µM (titrated, usually from 37.8 µM), for the others: at the top dose activity change, negative = inhibition, hits mostly inhibitors | 300,000 tested, 1.8% active | AID 540276, 2011; calls by dose curve; tested in HEK293 cells; further: potency means the concentration at half of the fitted maximal effect; on the % scale 0 is the no-effect control and ±100 the full control effect
Shiga inhibitor – A qHTS for Small Molecule Inhibitors of Shiga Toxin | Vero cells, Shiga toxin protein synthesis inhibition reporter | inhibition, % at 38.7 µM | 290,000 tested, 9.2% active; in the data active means inhibition mostly above about 28%, no sharp cut-off; inactive means mostly below about 43%; further: 0% is about no effect
CHX counter – Cycloheximide Counterscreen for Small Molecule Inhibitors of Shiga Toxin; max response, %; AID 2314, 2010; cell reporter, cycloheximide protein synthesis inhibition counterscreen; 300,000 tested, 12% active; in the data active means max response mostly above about 13%, no sharp cut-off; inactive means mostly below about 14%; further: read at 38.3 µM for the half of the compounds with a filed dose; 0% is about no effect
AMA1-RON2 inh – qHTS for Inhibitors of AMA1-RON; Towards Development of Antimalarial Drug Lead: Primary Screen; AlphaScreen AMA1-biotinylated RON2 peptide binding; Potency, µM (top dose mostly 58.2 µM), inactives show top-dose activity change, negative = inhibition, usual class: inhibitors; 360,000 tested, 0.2% active; active means well fitted inhibition curve with a large enough effect; inconclusive means small, poorly fitted or top-dose-only effect; inactive means no such curve, though single readings can be large or run the other way;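 further: potency means the concentration at half of the fitted maximal effect; 0% = vehicle wells and -100% = peptide control; nearly all actives have a fitted effect of over 45% in size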
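AMA1 (3D7) with his tag at 25 nM final met compounds first, then biotinylated RON2 peptide at 25 nM; detection used donor plus acceptor beads, 10 µg/mL apiece, read by AlphaScreen after 30 min at room temperature.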
LASV entry inh – qHTS for Inhibitors of binding or entry into cells for Lassa Virus. Lassa virus pseudotype entry inhibition, cell reporter. Potency, µM (doses to about 37.9 µM), inactives show at the highest dose activity change, negative = inhibition, hits mostly inhibitors. 300,000 tested, 1.2% active; calls by dose curve; tested in HEK293 cells; further: potency means the concentration at half of the fitted maximal effect; on the % scale 0 is the no-effect control and ±100 the full control effect; nearly all actives have a fitted effect of over 50% in size
* hit, by the source's call; ? = inconclusive; . = not tested or not shown; [ ] = dose if it differs, or a comment.

SMILES	MARV entry inh	Shiga inhibitor	CHX counter	AMA1-RON2 inh	LASV entry inh
COc1ccc(N(Cc2cc3ccccc3[nH]c2=O)S(=O)(=O)c2ccc(C)cc2)cc1	.	39*	27*	5%	.
CC(=O)N1CCC(O)(c2cccc(C(F)(F)F)c2)CC1	-9%	-19	-4	7%	0%
COC(=O)c1ccc(CN2C(=O)NC3(CCC(C)CC3)C2=O)o1 (stereo not drawn)	7%	-6	-4	4%	1%
COc1ccccc1CN1CCN(C2CCN(C(=O)Nc3ccccc3)CC2)C(=O)C1=O	.	.	.	.	18%[46.1 µM]
O=C(N/N=C/c1cccc(O)c1)c1ccc2c(c1)OCCO2	.	9	9	-4%	.
CCOCCCNc1nc2ccccc2[nH]1	-9%	34	12*	-2%	14%
Cc1ccc(NC(=O)C(=O)NCC2CCCO2)cc1 (stereo not drawn)	.	101*	58*	2%	.
O=C(Cc1cccs1)OCC(=O)c1ccco1	-5%	20	-2	-6%	5%
COc1ccc(-c2nnc3c4ccccc4c(C)nn23)cc1	26%	96	28*	0%	5%
COCCSc1nnc(NC(=O)CSc2ccccc2)s1	5%	-9	8	0%	-13%
COc1cc(CCC(=O)NCCc2ccc(F)cc2)cc(OC)c1OC	-4%	.	.	0%	1%
COC(=O)c1sc(SC)c(-c2ccon2)c1C	0%	-4	6	-1%	4%
CSCCC1NC(=O)N(CC(=O)Nc2ccc(-c3ccccc3)cc2)C1=O (stereo not drawn)	.	66*	21*	-7%	.
CC(C)(C)c1ccc(C(=O)NNC(=O)CCC(=O)Nc2ccccc2)cc1	.	41	19*	99%	.
S=c1[nH]nc(COc2ccccc2)n1/N=C/c1ccc(Br)s1	21%	-20	-4	44%	?
O=C(Nc1cnc2ccccn2c1=O)c1ccc(F)cc1	?	58*	33*	-10%	?
Cc1cc(C(=O)N/N=C/c2cc(Br)ccc2OC(=O)c2ccccc2)n[nH]1	10µM*	4	11	33%	?
CSc1ccc(/C=C/C(=O)OCC(=O)N(C)CCC#N)cc1	5%	31*	20*	-20%	17%
O=C(O)/C=C/C(=O)Nc1ccc(NC(=O)c2ccccc2)c(Cl)c1	?	-11	12	0%	?
Nc1ccc(-c2nc3c(Cl)cc(N)cc3[nH]2)cc1	?	-20	-8	-16%	11µM*
c1ccc(C2CSc3ccccc3N2)cc1 (stereo not drawn)	.	102*	64*	70%	.
Cc1ccc(S(=O)(=O)N2CCN(C(=O)COC(=O)CCOc3ccccc3C)CC2)c(C)c1	1%	.	.	0%	?
O=C(CN1CSCC1=O)N1CCN(S(=O)(=O)c2cc(C(F)(F)F)ccc2Cl)CC1	14%	.	.	2%	6%[46.1 µM]
Cc1cccc(Cc2nnc(CCC(=O)N(CC3CC3)CC3CCCO3)o2)c1 (stereo not drawn)	?	58*	47*	5%	-2%[46.1 µM]
COc1ccc(OCc2cc(C(=O)N3CCN(C4CCCC4)CC3)no2)c(Cl)c1	6%	77*	42*	-8%	13%
SMILES	MARV entry inh	Shiga inhibitor	CHX counter	AMA1-RON2 inh	LASV entry inh
Nn1c(=O)[nH]c2c([nH]c3ccccc32)c1=O	5%[46.1 µM]	-3	1	-1%	-7%
COC(=O)C1=C(C)NC(=O)/C1=C\N(C)C	4%[46.1 µM]	-3	-4	8%	13%
O=C(Nc1ccc(F)cc1)C(c1cccc(F)c1)N1CCN(C(=O)c2ccco2)CC1 (stereo not drawn)	.	.	.	0%	.
CCOc1ccc(-c2nc(CN3CCCC(C(=O)N4CCOCC4)C3)c(C)o2)cc1 (stereo not drawn)	-7%[46.1 µM]	31*	18*	16%	-12%[46.1 µM]
CCOC(=O)C1CCCCN1C(=O)CCc1nnc(-c2ccc3c(c2)OCO3)o1 (stereo not drawn)	?	.	.	3%	30%
CC(C)(C)S(=O)N1Cc2cc(=O)n(Cc3ccccc3)c(CCO)c2[C@@H]1CCO (stereo partly drawn)	.	.	.	1%	.
Cc1nc2ccc(NC(=O)c3cccc(S(=O)(=O)N(C)c4ccccc4)c3)cc2s1	18µM*	-3	-3	-18%	?
Cc1c(/C=N\NC(=O)c2cccc(F)c2)cnn1C	29%	92*	45*	32%	13%
CC1CCCC(NC(=O)c2ccc3snnc3c2)C1C (stereo not drawn)	.	2	8	6%	.
Cc1ccccc1Oc1cc(-n2ncc(Cl)c(Cl)c2=O)ncn1	?	23	14*	-2%	?
COc1ccc(-c2cc(C(=O)N/N=C/c3ccc4c(c3)OCO4)c3ccccc3n2)c(OC)c1	4µM*	-11	1	22%	2.5µM*
O=C(N/N=C/c1c(F)cccc1Cl)c1cc(C2CC2)[nH]n1	.	77*	30*	6%	.
CCC(=O)N1CCc2cc(Br)cc(S(=O)(=O)CCC(=O)NCCc3ccc(Cl)cc3)c21	27%[46.1 µM]	.	.	.	?
Cc1ccc(C(=O)OCC(=O)c2ccc(Cl)s2)s1	12%	83*	53*	31%	18%
CNc1nc(-c2ccc3c(c2)CCN3C(=O)c2ccc(F)cc2)cs1	.	91*	45*	-7%	.
Cc1ccc(NC(=O)Nc2cccc(C)n2)c(C)c1	.	20	36	-2%	.
CCCNC(=O)C[C@@H]1CC[C@H]2NC[C@H](O)COC[C@@H]2O1	.	.	.	2%	.
Cc1cc(C(=O)N/N=C2/CC(C)CC(C)(C)C2)c(C)o1 (stereo not drawn)	?	77*	31*	46%	4%
O=C(c1cccn1-c1nnc(N2CCCC2)s1)N1CCN(c2ccc(Cl)cc2)CC1	.	.	.	.	17%[46.1 µM]
COc1ccc(N2CCN(C(=O)CN(c3cccc(OC)c3)S(=O)(=O)c3ccccc3)CC2)cc1	-2%	-1	-4	?	?
CCc1ccccc1NC(=O)Cn1nnc(-c2nc(-c3ccc(C)cc3)no2)c1N	.	.	.	.	2%[46.1 µM]
O=C(O)CCC(=O)NCCn1c(-c2ccccc2)csc1=Nc1ccccc1	-4%[46.1 µM]	49	19*	-6%	7%[46.1 µM]
Cn1ccc2c(OCC(=O)Nc3cc(C(F)(F)F)ccc3Cl)cccc2c1=O	.	.	.	.	-11%[46.1 µM]
N#Cc1ccsc1NC(=O)CSc1nnc(-c2ccccc2)o1	-6%[46.1 µM]	87*	31*	-8%	11%
FC(F)(F)c1ccc(C2NCCc3sccc32)cc1 (stereo not drawn)	?	34	45*	-12%	4%[46.1 µM]
SMILES	MARV entry inh	Shiga inhibitor	CHX counter	AMA1-RON2 inh	LASV entry inh
Cc1cn([C@H]2C[C@H](O)[C@@H](CNC(=O)c3ccccn3)O2)c(=O)[nH]c1=O	.	.	.	-3%	.
CC(=O)Oc1ccc(-c2ccc(C(=O)Nc3cccc(S(=O)(=O)N4CCOCC4)c3)cc2)cc1	?	30	9.4*	-3%	?
Cc1nc(-c2ccccc2)nc2[nH]ccc(=O)c12	-22%	45	34*	-2%	5%
O=c1c2c3c(sc2ncn1/N=C/c1ccccc1)CCCC3	?	64*	19*	3%	-7%
Cc1ccc(-c2[nH]ncc2C(=O)c2cccc(F)c2)c(O)c1	-3%	28	8.5*	59%	4%
Cc1ccc(CNC(=O)C2CCC(=O)N(CCc3cccc(F)c3)C2)cc1 (stereo not drawn)	-4%	-8	-2	-6%	-7%
CC(=O)Nc1ccc(-c2csc(NC(=O)c3ccc(C)o3)n2)cc1	-1%	11	-3	6%	3%
Cc1nc(N/N=C/c2ccc(Br)cc2)cc(N2CCOCC2)n1	?	-2	2	0%	?
